These results are taken from the OligoGym collection.

Targets include NPC1L1; NPEPL1; NPR1; NPSR1.
Common to all, as to assay: pooled miR-30 sensor sort-seq; sequence = guide strand
What all share (settings): shRNA
Also: reference of the scale not given here.

As to TTGATAGAACCTTCAAAGCTGT, in the experiment with NPC1L1, the sensor-assay potency score (higher = more potent) is -0.451.

TCGCTCACCAGCATGCACCGGT gave a sensor-assay potency score (higher = more potent) with NPEPL1 of -0.443.

For the sequence TTCGGTTCCACATCCGCTGAGT, the sensor-assay potency score (higher = more potent) with NPR1 worked out at 0.0187.

TTGGAGTCCACCATCACTCGGC: the sensor-assay potency score (higher = more potent) with NPC1L1 turned out to be 0.203.

Regarding TAAAACACATTGGTGATCGTGT, the sensor-assay potency score (higher = more potent) with NPC1L1 turned out to be 0.009.

In the experiment with NPSR1, TTTGCCTTTGAGATGAGTCCTC gave a sensor-assay potency score (higher = more potent) of 0.0754.
